The panel holds about 83,000 compounds, 20% with a hit somewhere; the sample as a whole holds those more often.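 How to read the values: 0–100, growth inhibition (40 = 60% inhibited); 0, no net growth; -100 to 0, cell death (-40 = 40% of starting cells died; -100 = all dead).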 The source made the active and inactive calls. Rule for the calls: active = growth percent below 10; inactive = the rest.
How the values were obtained:
Test in all cases: NCI-60 one-dose screen, 48 h (100 = growth as untreated, 0 = no growth, -100 = all killed)
Details in all cases: 10 µM unless noted
[1] = test system: HCT-15 colon
[2] = test system: HT29 colon
[3] = test system: SNB-75 CNS
[4] = test system: SNB-19 CNS
[5] = test system: U251 CNS
[6] = test system: PC-3 prostate
[7] = test system: UACC-62 melanoma
[8] = test system: LOX IMVI melanoma
[9] = test system: SK-MEL-28 melanoma
[10] = test system: SK-MEL-2 melanoma
[11] = test system: EKVX NSCLC
[12] = test system: SN12C renal
[13] = test system: UO-31 renal
[14] = test system: TK-10 renal
[15] = test system: ACHN renal
[16] = test system: CAKI-1 renal
[17] = test system: A498 renal
[18] = test system: CCRF-CEM leukemia
[19] = test system: MOLT-4 leukemia

Measured: growth

CCN(CC)CCCCNc1c2ccc(Cl)cc2nc2ccc(OC)cc12
inactive: [14] 15.4%
active: [1] -21.2% | [2] 3.91% | [3] -95.3% | [4] 1.53% | [5] -9.07% | [6] -45.9% | [7] -30.8% | [8] -57.3% | [9] -82.5% | [10] 2.05% | [11] -8.96% | [12] 4.57% | [13] -14.6% | [15] -56.7% | [16] 9.92% | [17] -83.9% | [18] -27.8% | [19] -22.2%

CCOc1cc2ncc(C#N)c(Nc3ccc(OCc4cccc(F)c4)c(Cl)c3)c2cc1NC(=O)CC1CCSS1 (stereo not drawn)
inactive: [1] 66.4% | [2] 17.6% | [3] 102% | [4] 81.5% | [5] 55.9% | [7] 71.6% | [9] 34.9% | [10] 25.9% | [11] 27.3% | [12] 46% | [13] 39.3% | [14] 38.6% | [15] 59.7% | [16] 43% | [17] 64%
active: [6] -42.7% | [8] -35.3% | [18] 9.64% | [19] -25.2%

COc1ccc(C2Nc3c(c(C(C)(C)C)nn3-c3ccccc3)C(=O)CS2)cc1 (stereo not drawn)
inactive: [1] 97.7% | [2] 86.7% | [3] 89.2% | [4] 98.8% | [5] 102% | [6] 79.5% | [7] 80% | [8] 94.5% | [9] 113% | [10] 98.8% | [11] 93.9% | [12] 99.8% | [13] 72% | [14] 100% | [15] 99.9% | [16] 81.9% | [17] 113% | [18] 83.9% | [19] 75.7%

CCOC(=O)C(C)(C#N)C1C=CCCC1 (stereo not drawn)
inactive: [1] 91.3% | [2] 94.7% | [3] 78.3% | [4] 87.9% | [5] 106% | [6] 94.2% | [7] 97.7% | [8] 96.1% | [9] 96.2% | [10] 96.5% | [11] 96.7% | [12] 95% | [13] 84% | [14] 83.2% | [15] 92.3% | [16] 75.1% | [17] 63.2% | [18] 84.6% | [19] 98%

CC(C)C[C@@H](NC(=O)[C@@H](Cc1ccccc1)NC(=O)c1cnccn1)B1Oc2ccc(C[C@H](NC(=O)[C@H](Cc3ccc4c(c3)OB([C@@H](CC(C)C)NC(=O)[C@@H](Cc3ccccc3)NC(=O)c3cnccn3)O4)NC(=O)[C@@H](N)CC3CCC4OB([C@@H](CC(C)C)NC(=O)[C@@H](CC5CCCCC5)NC(=O)C5CNCCN5)OC4C3)C(=O)NCCCC[C@@H]3NC(=O)[C@@H](Cc4ccccc4)NC(=O)[C@H](CC(=O)O)NC(=O)CNC(=O)[C@H](CCCNC(=N)N)NC3=O)cc2O1 (stereo partly drawn)
active: [1] -49.1% | [2] -61.9% | [3] -64% | [4] -24.7% | [5] -58.4% | [6] -48.4% | [7] -73.8% | [8] -87.9% | [9] -31.7% | [10] -15.9% | [11] -16.4% | [12] -40.2% | [13] -27.2% | [14] -77.8% | [15] -11.9% | [16] -40.9% | [17] -96% | [18] 2.22% | [19] 1.17%

CCN1CCC2(CC1)NC(=O)c1c(c3ccc(Cl)c(Cl)c3n1C)C2C#N (stereo not drawn)
inactive: [1] 14.3% | [3] 51.2% | [4] 84.9% | [5] 57% | [6] 47.1% | [8] 30.6% | [10] 21.4% | [11] 68.8% | [12] 49.4% | [13] 43% | [14] 54.5% | [15] 45.6% | [16] 37.3% | [18] 39.5% | [19] 24.4%
active: [2] 7.28% | [7] -83.2% | [9] -100% | [17] 3.01%

COc1ccc(/C=C/C(=O)c2cc(O)ccc2O)cc1
inactive: [1] 87.7% | [2] 102% | [3] 84.1% | [4] 96.6% | [5] 84.8% | [6] 88.4% | [7] 102% | [8] 103% | [9] 109% | [10] 101% | [11] 93% | [12] 93.7% | [13] 73.1% | [14] 95.3% | [15] 84.9% | [16] 67.7% | [17] 109% | [18] 41.1% | [19] 79.2%

Reference: PubChem BioAssay (NCI)
